According to PubChem BioAssay AID1159580 (chemical genetic matrix, 2015):
Out of some 5,500 compounds screened, about 2,000 (36%) were called active. Roughly 18% stayed inconclusive and do not appear here. The list shows a part of the results. A number with no mark means an inactive call. Cut-off read from the data, not from the text of the source: active = normalized growth mostly below about 0.91 (no sharp cut-off); inconclusive = no clear call, values can overlap the other calls; inactive = mostly above about 0.92.

Assay: chemical genetic growth profiling, strain panel (AID 1159580);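 note: tested at 20 µM; growth read once vehicle control cultures reached saturation at 30 °C; 1 = growth at the plate median or of vehicle wells; lower values mean less growth of the strain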
Conditions: growth OD

**Q.** What does the source list for COC(=O)NC(=S)Nc1ccccc1NC(=S)NC(=O)OC?
**A.** normalized growth (S. cerevisiae deletion strains, locus YJR075W, strain HOC1, active compounds read low): 1.01; normalized growth (S. cerevisiae deletion strains, locus YKL009W, strain mrt4, active compounds read low): 0.995; normalized growth (S. cerevisiae deletion strains, locus YKL068W, active compounds read low): 0.996; normalized growth (S. cerevisiae deletion strains, locus YKL085W, strain MDH1 (second series), active compounds read low): 1; normalized growth (S. cerevisiae deletion strains, locus YKL085W, strain MDH1, active compounds read low): 1; normalized growth (S. cerevisiae deletion strains, locus YKL160W, strain elf1, active compounds read low): 0.952; normalized growth (S. cerevisiae deletion strains, locus YKL190W, strain CNB1, active compounds read low): 1.01; normalized growth (S. cerevisiae deletion strains, locus YKR001C, strain vps1, active compounds read low): 0.991; normalized growth (S. cerevisiae deletion strains, locus YKR026C, strain gcn3, active compounds read low): 0.974; normalized growth (S. cerevisiae deletion strains, locus YKR091W, strain srl3, active compounds read low): 0.97; normalized growth (S. cerevisiae deletion strains, locus YLL001W, strain dnm1, active compounds read low): 0.972; normalized growth (S. cerevisiae deletion strains, locus YLL026W, active compounds read low): 0.981; normalized growth (S. cerevisiae deletion strains, locus YLL041C, strain sdh2, active compounds read low): 0.978; normalized growth (S. cerevisiae deletion strains, locus YLR027C, strain aat2, active compounds read low): 0.975; normalized growth (S. cerevisiae deletion strains, locus YLR039C, strain RIC1, active compounds read low): 1.02; normalized growth (S. cerevisiae deletion strains, locus YLR058C, strain SHM2, active compounds read low): 1; normalized growth (S. cerevisiae deletion strains, locus YLR102C, strain apc9, active compounds read low): 1.01; normalized growth (S. cerevisiae deletion strains, locus YLR113W, strain HOG1, active compounds read low): 0.983; normalized growth (S. cerevisiae deletion strains, locus YLR221C, strain rsa3, active compounds read low): 0.974; normalized growth (S. cerevisiae deletion strains, locus YLR258W, strain gsy2, active compounds read low): 0.985; normalized growth (S. cerevisiae deletion strains, locus YLR262C, strain YPT6 (second series), active compounds read low): 0.987; normalized growth (S. cerevisiae deletion strains, locus YLR262C, strain YPT6, active compounds read low): 0.989; normalized growth (S. cerevisiae deletion strains, locus YLR268W, strain sec22, active compounds read low): 1.07; normalized growth (S. cerevisiae deletion strains, locus YLR320W, strain mms22, active compounds read low): 0.856 (active); normalized growth (S. cerevisiae deletion strains, locus YLR330W, strain CHS5, active compounds read low): 1; normalized growth (S. cerevisiae deletion strains, locus YLR342W, strain FKS1 (second series), active compounds read low): 0.988; normalized growth (S. cerevisiae deletion strains, locus YLR342W, strain FKS1, active compounds read low): 0.97; normalized growth (S. cerevisiae deletion strains, locus YLR357W, strain rsc2, active compounds read low): 0.92; normalized growth (S. cerevisiae deletion strains, locus YLR370C, strain arc18, active compounds read low): 0.98; normalized growth (S. cerevisiae deletion strains, locus YLR371W, strain rom2, active compounds read low): 1.02; normalized growth (S. cerevisiae deletion strains, locus YLR384C, strain iki3, active compounds read low): 0.964; normalized growth (S. cerevisiae deletion strains, locus YLR418C, strain cdc73, active compounds read low): 0.972; normalized growth (S. cerevisiae deletion strains, locus YML016C, strain PPZ1, active compounds read low): 1; normalized growth (S. cerevisiae deletion strains, locus YML032C, strain rad52, active compounds read low): 1.05; normalized growth (S. cerevisiae deletion strains, locus YML120C, strain ndi1, active compounds read low): 0.97; normalized growth (S. cerevisiae deletion strains, locus YML124C, strain tub3, active compounds read low): 1; normalized growth (S. cerevisiae deletion strains, locus YMR058W, strain fet3, active compounds read low): 0.957; normalized growth (S. cerevisiae deletion strains, locus YMR078C, strain ctf18, active compounds read low): 1.02; normalized growth (S. cerevisiae deletion strains, locus YMR125W, strain sto1, active compounds read low): 0.974; normalized growth (S. cerevisiae deletion strains, locus YMR129W, active compounds read low): 0.98; normalized growth (S. cerevisiae deletion strains, locus YMR205C, strain PFK2, active compounds read low): 0.97; normalized growth (S. cerevisiae deletion strains, locus YMR223W, strain ubp8, active compounds read low): 0.978; normalized growth (S. cerevisiae deletion strains, locus YMR231W, strain pep5, active compounds read low): 0.993; normalized growth (S. cerevisiae deletion strains, locus YMR263W, strain SAP30, active compounds read low): 1.02; normalized growth (S. cerevisiae deletion strains, locus YMR307W, strain GAS1, active compounds read low): 0.983; normalized growth (S. cerevisiae deletion strains, locus YNL067W, strain RPL9B, active compounds read low): 1.02; normalized growth (S. cerevisiae deletion strains, locus YNL071W, strain lat1, active compounds read low): 0.772 (active); normalized growth (S. cerevisiae deletion strains, locus YNL128W, strain TEP1, active compounds read low): 1.01; normalized growth (S. cerevisiae deletion strains, locus YNL153C, strain GIM3, active compounds read low): 0.99; normalized growth (S. cerevisiae deletion strains, locus YNL183C, strain NPR1, active compounds read low): 0.902; normalized growth (S. cerevisiae deletion strains, locus YNL209W, strain ssb2, active compounds read low): 1.01; normalized growth (S. cerevisiae deletion strains, locus YNL233W, strain BNI4, active compounds read low): 1.03; normalized growth (S. cerevisiae deletion strains, locus YNL248C, strain rpa49, active compounds read low): 0.93; normalized growth (S. cerevisiae deletion strains, locus YNL250W, strain rad50, active compounds read low): 0.989; normalized growth (S. cerevisiae deletion strains, locus YNL271C, strain bni1, active compounds read low): 1.01; normalized growth (S. cerevisiae deletion strains, locus YNL298W, strain CLA4, active compounds read low): 0.978; normalized growth (S. cerevisiae deletion strains, locus YNL307C, strain MCK1, active compounds read low): 0.986; normalized growth (S. cerevisiae deletion strains, locus YNL322C, strain KRE1 (second series), active compounds read low): 0.985; normalized growth (S. cerevisiae deletion strains, locus YNL322C, strain KRE1, active compounds read low): 0.998; normalized growth (S. cerevisiae deletion strains, locus YNR049C, strain mso1, active compounds read low): 0.99; normalized growth (S. cerevisiae deletion strains, locus YNR052C, strain pop2, active compounds read low): 1.01; normalized growth (S. cerevisiae deletion strains, locus YOL006C, strain TOP1, active compounds read low): 1.09; normalized growth (S. cerevisiae deletion strains, locus YOL012C, strain htz1): 1.25; normalized growth (S. cerevisiae deletion strains, locus YOL147C, strain pex11, active compounds read low): 1.01; normalized growth (S. cerevisiae deletion strains, locus YOR001W, strain rrp6, active compounds read low): 0.986; normalized growth (S. cerevisiae deletion strains, locus YOR061W, strain CKA2, active compounds read low): 1.01; normalized growth (S. cerevisiae deletion strains, locus YOR069W, strain VPS5, active compounds read low): 1.01; normalized growth (S. cerevisiae deletion strains, locus YOR070C, strain gyp1, active compounds read low): 0.985; normalized growth (S. cerevisiae deletion strains, locus YOR080W, strain dia2, active compounds read low): 1.01; normalized growth (S. cerevisiae deletion strains, locus YOR083W, strain WHI5, active compounds read low): 0.97; normalized growth (S. cerevisiae deletion strains, locus YOR106W, strain vam3, active compounds read low): 0.887; normalized growth (S. cerevisiae deletion strains, locus YOR136W, strain idh2, active compounds read low): 0.999; normalized growth (S. cerevisiae deletion strains, locus YOR144C, strain elg1, active compounds read low): 1.01; normalized growth (S. cerevisiae deletion strains, locus YOR184W, strain ser1, active compounds read low): 1.01; normalized growth (S. cerevisiae deletion strains, locus YOR231W, strain MKK1, active compounds read low): 0.986; normalized growth (S. cerevisiae deletion strains, locus YOR265W, strain rbl2, active compounds read low): 1; normalized growth (S. cerevisiae deletion strains, locus YOR270C, strain vph1, active compounds read low): 0.858; normalized growth (S. cerevisiae deletion strains, locus YOR290C, strain snf2, active compounds read low): 0.959; normalized growth (S. cerevisiae deletion strains, locus YOR316C, strain cot1, active compounds read low): 1.01; normalized growth (S. cerevisiae deletion strains, locus YPL051W, strain arl3, active compounds read low): 0.957; normalized growth (S. cerevisiae deletion strains, locus YPL055C, strain LGE1, active compounds read low): 0.98; normalized growth (S. cerevisiae deletion strains, locus YPL078C, strain atp4, active compounds read low): 0.989; normalized growth (S. cerevisiae deletion strains, locus YPL106C, strain sse1, active compounds read low): 0.998; normalized growth (S. cerevisiae deletion strains, locus YPL240C, strain hsp82, active compounds read low): 1; normalized growth (S. cerevisiae deletion strains, locus YPL241C, strain CIN2, active compounds read low): 1.01; normalized growth (S. cerevisiae deletion strains, locus YPL256C, strain CLN2, active compounds read low): 1.01; normalized growth (S. cerevisiae deletion strains, locus YPR119W, strain clb2, active compounds read low): 1.02; normalized growth (S. cerevisiae deletion strains, locus YPR141C, strain kar3, active compounds read low): 0.994; normalized growth (S. cerevisiae deletion strains, locus YPR163C, strain tif3, active compounds read low): 1.03; normalized growth (S. cerevisiae deletion strains, locus YPR167C, strain met16, active compounds read low): 1.01; normalized growth (S. cerevisiae deletion strains, strain wtn01, active compounds read low): 1.02; normalized growth (S. cerevisiae strains, strain wild type, active compounds read low): 0.996
